# Laboratory results: ChEMBL document CHEMBL3988442, “University of Dundee, Small-Polar-MMV Screening Library” (2021)
# Out of some 66,000 compounds screened, about 960 (1.5%) showed an effect of 50% or more. The sample holds strong results, similar compounds and a random draw of the others, so the mix is not that of the screen.
# System: Trypanosoma brucei
# Test: Trypanosoma brucei 72 hour study
# Assay type: functional, organism-based
# Set-up: scale not given: in the data most compounds retested in dose-response had high values
compound,measurement,setting,value
COc1cccc(CN2C[C@@H]3CC[C@@](O)(c4ccccn4)[C@@H]3C2)c1OC.O=C(O)CC(O)(CC(=O)O)C(=O)O,Percent Effect,"30.3 µM, […]",-12.48%
CC(=O)N1[C@H](CN(C)C)C[C@@H]2CN(C(=O)Cc3cccs3)CC[C@@H]21.O=C(O)C(F)(F)F,Percent Effect,"30.3 µM, […]",-71.88%
Cn1cccc1C(=O)N[C@H]1CN(Cc2ccoc2)[C@@H]2CCCO[C@H]12.O=C(O)C(F)(F)F,Percent Effect,"30.3 µM, […]",-1.992%
Cc1cccc(CN2CCc3ncnc(NC4CCC4)c3CC2)n1.O=C(O)C(F)(F)F.O=C(O)C(F)(F)F,Percent Effect,"30 µM, 30.03 µM",-15.74%
Cc1cc(C(=O)N2CC[C@H]3C[C@H](c4ccncn4)O[C@@H]3C2)no1,Percent Effect,"30 µM, 30.03 µM",-17.17%
CN(Cc1cccnc1)Cc1cncc2c1CCN(Cc1ccoc1)C2.Cl.Cl.Cl,Percent Effect,"30.3 µM, […]",-64.05%
O=C(O)C(F)(F)F.c1cc(CN2C[C@H](OCC3CCOCC3)[C@H]3COC[C@H]32)co1,Percent Effect,"30.3 µM, […]",-13.64%
Cc1ccc(S(=O)(=O)N2CC[C@H]3CO[C@H](CN(C)C)[C@H]3C2)cc1.O=C(O)C(F)(F)F,Percent Effect,"30 µM, 30.03 µM",-6.145%
Cc1ccc(CN2CCC3(CC2)NC(=O)CC3c2ccncc2)cc1C.O=C(O)C(F)(F)F.O=C(O)C(F)(F)F (stereo unspecified),Percent Effect,"30 µM, 30.03 µM",-19.59%
Fc1ccc(-c2nc(CN3CCOC(Cn4cccn4)C3)co2)cc1 (stereo unspecified),Percent Effect,"30.3 µM, […]",15.69%
COc1cc(OC)cc(-c2cc(CN)nc3ccnn23)c1.Cl,Percent Effect,"30.3 µM, […]",0.9349%
Cc1ccc(CN2Cc3ccnn3CC(C(=O)NCC3CC3)C2)o1.O=C(O)C(F)(F)F.O=C(O)C(F)(F)F (stereo unspecified),Percent Effect,"30.3 µM, […]",-12.67%
Cc1cccc(-c2noc(CN3CCOC(Cn4cccn4)C3)n2)c1 (stereo unspecified),Percent Effect,"30.3 µM, […]",7.086%
CCCc1nc(NCCCOCC)c2c(n1)c(C)nn2CC,Percent Effect,"30.3 µM, […]",-18.63%
CCCc1nc(NCCCOC)c2c(n1)c(C)nn2CC,Percent Effect,"30.3 µM, […]",88.3%
CCCc1nc(NCCOC)c2c(n1)c(C)nn2CC,Percent Effect,"30.3 µM, […]",-10.53%
CCOc1ncccc1CNC(=O)NCC(O)c1ccccc1OC (stereo unspecified),Percent Effect,10 µM,-66.27%
COc1c(C)cc(CNCc2ccnc(N3CCOCC3)c2)cc1C.Cl,Percent Effect,"30.3 µM, […]",15.01%
same,Percent Effect,"10 mM, 10 mM as filed; unlikely as a test dose",-23.82%
COc1ccc(CNC(C)c2ccc(Cl)c(Cl)c2)c(OC)c1OC (stereo unspecified),Percent Effect,"30 µM, 30.03 µM",20.68%
Cc1cc2nc(-c3ccccc3)cc(NCC3CCCOC3)n2n1 (stereo unspecified),Percent Effect,"30.3 µM, […]",87.98%
c1ccc(-c2cc(NCCCC3CCOC3)n3nccc3n2)cc1 (stereo unspecified),Percent Effect,"30.3 µM, […]",35.81%
Cc1cc2nc(-c3ccccc3)cc(NCC3CCS(=O)(=O)C3)n2n1 (stereo unspecified),Percent Effect,"30.3 µM, […]",6.285%
COc1cccc(C(NCc2ccc(SC)cc2)c2nccn2C)c1 (stereo unspecified),Percent Effect,10 µM,-34.89%
CCOCC1CN(Cc2cccs2)Cc2nn(C)cc21.O=C(O)C(F)(F)F (stereo unspecified),Percent Effect,"30 µM, 30.03 µM",-3.631%
CCN(CC1CN(Cc2nc(C3CC3)no2)CCO1)c1cccnn1 (stereo unspecified),Percent Effect,"30 µM, 30.03 µM",37.04%
COC(=O)c1ccc(C(=O)N2CCCC(Nc3ccc(F)cc3)C2)cc1 (stereo unspecified),Percent Effect,"30 µM, 30.03 µM",-14.97%
Cc1ccc(C(=O)N2CCCC(Nc3ccc(F)cc3)C2)cc1 (stereo unspecified),Percent Effect,"30 µM, 30.03 µM",-28.83%
CSc1ccc(C(=O)N2CCCC(Nc3ccc(F)cc3)C2)cc1 (stereo unspecified),Percent Effect,"30 µM, 30.03 µM",63.86%
CN(C)C(=O)COC[C@]12COC[C@H]1CN(CCc1ccccc1)C2.O=C(O)C(F)(F)F,Percent Effect,"30.3 µM, […]",-48.5%
CC(C)CCc1nc(CNCC2CCCN2c2cccnn2)cs1 (stereo unspecified),Percent Effect,"30.3 µM, […]",99.06%
CC(C)c1nc(CNCC2CCCN2c2cccnn2)cs1 (stereo unspecified),Percent Effect,"30.3 µM, […]",100.4%
c1ccc(-c2nnc(CNCC3CCCN3c3cccnn3)o2)cc1 (stereo unspecified),Percent Effect,"30 µM, 30.03 µM",-41.79%
CCc1nc(CNCC2CCCN2c2cccnn2)cs1 (stereo unspecified),Percent Effect,"30.3 µM, […]",4.558%
CCCc1nc(CNCC2CCCN2c2cccnn2)cs1 (stereo unspecified),Percent Effect,"30.3 µM, […]",34.1%
CCc1nc(CN2CCOC(CNc3cccnn3)C2)cs1 (stereo unspecified),Percent Effect,"30.3 µM, […]",-0.3167%
Cc1nc(CNCC2CCCN2c2cccnn2)cs1 (stereo unspecified),Percent Effect,"30 µM, 30.03 µM",-9.671%
c1cnnc(N2CCCC2CNCc2csc(-c3ccco3)n2)c1 (stereo unspecified),Percent Effect,"30.3 µM, […]",17.07%
CN(Cc1coc(-c2ccccc2)n1)CC1CCCN1c1cccnn1 (stereo unspecified),Percent Effect,"30 µM, 30.03 µM",-1.174%
Cc1nc(CN2CCOC(CNc3cccnn3)C2)cs1 (stereo unspecified),Percent Effect,"30 µM, 30.03 µM",-27.36%
CC(C)c1nc(CN2CCOC(CNc3cccnn3)C2)cs1 (stereo unspecified),Percent Effect,"30.3 µM, […]",100.6%
c1ccc(-c2nc(CNCC3CCCN3c3cccnn3)co2)cc1 (stereo unspecified),Percent Effect,"30.3 µM, […]",97.98%
Cc1nn(C)c(N2CCOCC2)c1CNC1CCc2cc(F)ccc21.Cl (stereo unspecified),Percent Effect,"30.3 µM, […]",2.572%
O=C(c1ccccn1)N1CCCC(c2cc(C(F)F)n3ncnc3n2)C1 (stereo unspecified),Percent Effect,"30.3 µM, […]",-6.514%
CN(C)CCn1c2c(ccc1=O)CCN(C(=O)c1cccs1)CC2.O=C(O)C(F)(F)F,Percent Effect,"30.3 µM, […]",-37.11%
CC(C)NC(=O)CC1COC2(CCN(Cc3ccco3)CC2)C1 (stereo unspecified),Percent Effect,"30.3 µM, […]",-14.26%
Cn1ccc(C(=O)NC2CCC23CCN(Cc2ccc(F)cc2)CC3)c1.O=C(O)C(F)(F)F (stereo unspecified),Percent Effect,"30 µM, 30.03 µM",3.839%
CC(C)CCN1CCc2nc(N3CCOCC3)nc(NC(C)C)c2C1,Percent Effect,"30.3 µM, […]",99.5%
CCC(C)N1CCc2nc(N3CCCC3)nc(NC(C)C)c2C1 (stereo unspecified),Percent Effect,"30.3 µM, […]",80.67%
CC(C)Nc1nc(N2CCCC2)nc2c1CN(S(C)(=O)=O)CC2,Percent Effect,"30.3 µM, […]",-6.542%
CC(C)Nc1nc(N2CCCC2)nc2c1CN(C)CC2,Percent Effect,"30.3 µM, […]",-8.686%
CCCN1CCc2nc(N3CCOCC3)nc(NC(C)C)c2C1,Percent Effect,"30.3 µM, […]",-24.43%
CC(C)CC(=O)N1CCc2nc(N3CCOCC3)nc(NC(C)C)c2C1,Percent Effect,"30 µM, 30.03 µM",21.8%
COCCC(=O)N1CCc2nc(N3CCOCC3)nc(NC(C)C)c2C1,Percent Effect,"30.3 µM, […]",-26.7%
CC(C)Nc1nc(N2CCCC2)nc2c1CN(c1ncc(F)cn1)CC2,Percent Effect,"30.3 µM, […]",99.94%
CCN1CCc2nc(N3CCOCC3)nc(NC(C)C)c2C1,Percent Effect,"30.3 µM, […]",-20.31%
CC(C)Nc1nc(N2CCOCC2)nc2c1CN(CC(=O)N(C)C)CC2,Percent Effect,"30 µM, 30.03 µM",-12.25%
CC(C)Nc1nc(N2CCCC2)nc2c1CN(C(C)C)CC2,Percent Effect,"30 µM, 30.03 µM",99.66%
CC(C)Nc1nc(N2CCCC2)nc2c1CCN(S(C)(=O)=O)CC2.O=C(O)C(F)(F)F.O=C(O)C(F)(F)F,Percent Effect,"30.3 µM, […]",-7.363%
COc1ccc(Oc2cc(CN)ccn2)cc1,Percent Effect,"30 µM, 30.03 µM",-27.14%
O=C1N(c2ccsc2)CCC12CCCN(c1ncc(F)cn1)C2 (stereo unspecified),Percent Effect,"30.3 µM, […]",6.515%
